Pf growth 96h: Primary qHTS for delayed death inhibitors of the malarial parasite plastid, 96 hour incubation; P. falciparum luciferase reporter growth, 96 h; AID 504834, 2011; actives 6.9% (n = 320,000); Potency, µM (series often up to 28.7 µM), actives largely listed as inhibitors
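Cell-based qHTS: luciferase-tagged P. falciparum in erythrocytes (2% hematocrit, 0.05% parasitemia final) incubated with compounds for 96 hours, 37 C, 5% CO2; luciferase detection reagent then added and luminescence measured.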
Shiga inhibitor: A qHTS for Small Molecule Inhibitors of Shiga Toxin; Vero cells, Shiga toxin protein synthesis inhibition reporter; inhibition, % at 38.7 µM; actives 9.2% (n = 290,000); in the data active = inhibition mostly above about 28%, no sharp cut-off; inactive = mostly below about 43%
CHX counter: Cycloheximide Counterscreen for Small Molecule Inhibitors of Shiga Toxin; actives 12% (n = 300,000); max response, %; cell reporter, cycloheximide protein synthesis inhibition counterscreen; in the data active = max response mostly above about 13%, no sharp cut-off; inactive = mostly below about 14%; also: read at 38.3 µM for the half of the compounds with a filed dose
Pf growth 48h: Primary qHTS for delayed death inhibitors of the malarial parasite plastid, 48 hour incubation. AID 504832, 2011. P. falciparum luciferase growth in erythrocytes, 48 h. actives 5.9% (n = 310,000). Potency, µM (top dose mostly 28.7 µM), most hits filed as inhibitors
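Here the parasites carry a stable luciferase gene and grow inside erythrocytes in Albumax-based RPMI medium with compound for one erythrocytic cycle. Activity is scored as loss of luminescent signal.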
LmPK inh: qHTS Assay for Inhibitors of Leishmania Mexicana Pyruvate Kinase (LmPK) | actives 0.37% (n = 290,000) | AID 1721, 2009 | purified LmPK, Kinase-Glo ATP luminescence, 1 h | Q27686 | Potency, µM (doses to about 57.5 µM), most hits filed as inhibitors
Target sequence (Q27686 whole entry, looked up): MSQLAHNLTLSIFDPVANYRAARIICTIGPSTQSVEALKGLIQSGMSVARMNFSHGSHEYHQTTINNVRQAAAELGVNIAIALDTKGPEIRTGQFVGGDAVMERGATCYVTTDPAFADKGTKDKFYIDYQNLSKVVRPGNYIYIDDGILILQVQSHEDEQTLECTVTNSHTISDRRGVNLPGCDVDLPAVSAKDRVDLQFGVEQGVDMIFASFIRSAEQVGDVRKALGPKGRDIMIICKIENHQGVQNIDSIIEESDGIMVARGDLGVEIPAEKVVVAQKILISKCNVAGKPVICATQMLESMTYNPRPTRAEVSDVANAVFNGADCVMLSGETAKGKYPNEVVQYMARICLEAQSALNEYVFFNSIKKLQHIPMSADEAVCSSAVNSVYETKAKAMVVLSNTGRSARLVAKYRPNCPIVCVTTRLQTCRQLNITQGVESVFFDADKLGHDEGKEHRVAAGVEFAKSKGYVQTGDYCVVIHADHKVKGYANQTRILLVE
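In 50 mM imidazole pH 7.2 with 7 mM MgCl2, LmPK (0.1 nM) turned over PEP (0.5 mM) and ADP (0.1 mM) for 1 h at room temperature. Luciferase read-out of ATP.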
Hits are given with their value; 0 = inactive; ? = inconclusive; - = no result shown. Sampled rows, rich in hits. Any-hit rate of the full collection: about 22%. Unless noted, calls follow the shape of the dose curve; as a rule, active = well fitted inhibition curve with a large enough effect; inconclusive = small, poorly fitted or top-dose-only effect, or another doubt; inactive = no such curve, though single readings can be large or run the other way.

SMILES | Pf growth 96h | Shiga inhibitor | CHX counter | Pf growth 48h | LmPK inh
C=CCNC(=S)NNc1nc2c(c(=O)[nH]1)C1(CCCCC1)Cc1ccccc1-2 | 0 | 0 | 0 | 0 | 0
NNC(=O)c1cc2c(s1)CCCCCC2 | ? | 0 | 0 | ? | 0
CCOC(=O)c1ccc(OCC(=O)c2ccc(O)cc2O)cc1 | 0 | 50 | 18 | 0 | 0
CC(C)c1oc(=O)cc2c1[C@@H](O)[C@H]1OC(=O)[C@@]3(C)C[C@@H](O)[C@@H](O)[C@@]2(C)C13 (stereo partly drawn) | 1.04µM | 0 | 0 | 1.47µM | 0
Cn1c(=O)c2cn(-c3ccc4c(c3)OCCO4)cc2n(C)c1=O | ? | 0 | 67.1 | 0 | 0
CCOc1ccc(Nc2nc(N3CCCC3)nc(N3CCN(c4ccc(OC)cc4)CC3)n2)cc1 | 0 | 0 | 0 | ? | 0
CCn1cc(C(=O)NCc2cccc(F)c2)c(=O)c2cc(F)c(N3CCN(C(=O)c4ccco4)CC3)cc21 | 2.08µM | 0 | 0 | - | 0
O=C(CN1CCN(CC(=O)Nc2ccc(F)cc2)CC1)NCC1(N2CCOCC2)CCCCC1 | 0 | - | - | ? | -
CCSc1nnc(NS(=O)(=O)c2ccc(OC)cc2)s1 | 0 | 0 | 0 | 0 | 0
CC(=O)Nc1ccc(NC(=O)C(C)Sc2nnc(-c3cccs3)o2)cc1 (stereo not drawn) | 0 | 0 | 0 | 0 | 0
Fc1ccc(CNC(=S)NC2CCCC2)cc1 | 0 | 0 | 0 | 0 | 0
Cc1cc(C)nc(N2CCCC(C(=O)Nc3nnc(C(C)(C)C)s3)C2)n1 (stereo not drawn) | 0 | 0 | 0 | 0 | 0
O=C(NNC(=O)C12CC3CC(CC(C3)C1)C2)c1ccccn1 | 4.1µM | 0 | 0 | 4.1µM | 0
Cc1ccc(NS(=O)(=O)c2coc(C(N)=O)c2)cc1F | 0 | 0 | 0 | 0 | 0
CCC1=C(OC(=O)N(CC)CC)N2C(=O)OC(=NCC3CC3)[C@]2(C)[C@H]2C1=CC[C@H]1C(=O)N(C)C(=O)[C@H]12 | 10.4µM | 0 | 0 | 8.28µM | 0
c1cc(CNC23CC4CC(CC(C4)C2)C3)ccn1 | 1.9µM | 0 | 0 | 0 | 0
Cc1ccc(Cl)cc1N1CCN(Cc2nnnn2Cc2ccco2)CC1 | 8.3µM | 0 | 0 | 0 | 0
O=C(NCc1ccc(F)cc1)c1cc(-c2cccs2)on1 | ? | 0 | 26 | 0 | 0
Cc1ccccc1NC(=O)c1ccc(NS(=O)(=O)c2cc(C(C)(C)C)cc(C)c2C)cc1 | 0 | 0 | 0 | 0 | 0
CCc1ccc2c(c1)cc(C)c1nnc(SCC(=O)Nc3cc(OC)c(OC)cc3C(=O)O)n12 | 0 | 0 | 0 | 0 | 0
O=c1[nH]c(/C=C/c2ccccn2)nc2ccccc12 | ? | 69.6 | 55.7 | 0 | 0
COc1ccc(N2CCN(Cc3cc(=O)oc4cc(C)c(Cl)c(C)c34)CC2)cc1 | 0 | 0 | 0 | 4.1µM | 0
CSc1nccc(NC(=O)c2cccc(Br)c2)n1 | 0 | 0 | 22.6 | 0 | 0
COC(=O)c1ccc(NC(=O)C(OC)c2ccccc2)cc1 (stereo not drawn) | 0 | 0 | 17 | 0 | 0
Cc1ccc(N2C(=O)CS/C2=N\C(=S)Nc2ccccc2)cc1 | 4.1µM | 0 | 0 | 0 | 0
SMILES | Pf growth 96h | Shiga inhibitor | CHX counter | Pf growth 48h | LmPK inh
N/C(Cc1ccc(Cl)cc1)=N\OC(=O)c1cccc2ccccc12 | ? | 0 | 23 | ? | 0
Cc1ccccc1OC(C)C(=O)NCCCN1CCOCC1 (stereo not drawn) | ? | 0 | 0 | 0 | 0
O=C(CCNC(=O)c1ccccc1)NCCc1ccc(Cl)cc1 | 0 | 0 | 0 | 0 | 0
COc1cc(NC(=O)COc2ccc3c(C)cc(=O)oc3c2C)cc(OC)c1OC | ? | 0 | 0 | ? | 0
CCCN(C(=O)c1nc2nc(C)cc(C)n2n1)c1c(N)n(Cc2ccccc2)c(=O)[nH]c1=O | 0 | - | - | 0 | -
COc1cc(/C=C2/NC(=O)N(CC(=O)Nc3ccc(C)cc3)C2=O)ccc1Oc1ccc([N+](=O)[O-])cn1 | 0 | 0 | 0 | 0 | 0
CC(C)(C)OC(=O)N1CCN(CCNC(=O)c2ccccc2)CC1 | 0 | 0 | 0 | 0 | 0
Cc1cc(C)c2nc(-c3ccncc3)cc(C(=O)N3CCN(Cc4ccccc4Cl)CC3)c2c1 | 0 | 0 | 0 | ? | 0
CCOc1ccc(NC(=O)CCC(=O)N/N=C(\C)c2cccs2)cc1 | 0 | 0 | 0 | 0 | 0
COc1ccc(NC(=O)CS(=O)CC(=O)Nc2cccc3cccnc23)cc1 (stereo not drawn) | ? | 0 | 0 | 0 | 0
COc1ccccc1OCc1csc(NC(=O)c2ccco2)n1 | 0 | 98.0 | 53.1 | 0 | 0

Bioassay records deposited in PubChem by National Center for Advancing Translational Sciences (NCATS).
